Our source for the Potency values is PubChem BioAssay (NCATS).

Results filed as inconclusive are left out. Active and inactive are the calls of the source. Unless noted, calls come from the whole dose curve; as a rule, active = well fitted curve in the direction sought with a large enough effect; inconclusive = small, poorly fitted or top-dose-only effect, or another doubt; inactive = no such curve, though single readings can be large; an effect the other way counts as inactive or inconclusive.

Assay [1] concerns the target Calcium and integrin-binding protein 1 (Homo sapiens) (UniProt Q99828). The assay can be described thus: Primary qHTS for Identification of Calcium Integrin Binding Protein 1 (CIB1) Competitor (AID 1508620). Note: potency is the fitted concentration of half-maximal effect. The procedure, abridged: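 Fluorescence polarization competition: GST-tagged CIB1 (1 uM final) preincubated with compound 15 min at room temperature, then FITC-labelled alphaIIb peptide (100 nM final) added. After 15 min at room temperature, polarization read at Ex 480/Em 540.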

A short description of assay [2]: Primary qHTS for small molecule stabilizers of the endoplasmic reticulum resident proteome: Secreted ER Calcium Modulated Protein (SERCaMP) assay (AID 1508630). The procedure, abridged: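 The SH-SY5Y reporter protocol was run at 3 concentrations up to 38.3 uM (primary) or 11 concentrations (follow-up): 16 h compound, 100 nM thapsigargin for 4 h, then extracellular luciferase luminescence.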
(qHTS replaces the single test concentration by a dilution series.)

The nature of assay [3]: A High-Content qHTS Against Drug Library for the Identification of Small Molecules that Inhibit DYT1 Early Onset Primary Dystonia-Associated Cell Pathology (AID 1645839; calls by dose curve; note: series mostly up to about 46 µM). The procedure, abridged: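 Cells were seeded and left for 24 h, then dosed with compound alongside tetracycline induction of mutant EGFP-TorsinA. They were incubated for 48 h, fixed in 4% paraformaldehyde, permeabilized and imaged for mislocalization (%pathology) and cell count.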

Assay [4] deals with Cytochrome P450 2C9 (Homo sapiens) (UniProt P11712). Briefly: Cytochrome P450 family 2 subfamily C member 9 (CYP2C9) small molecule antagonists: luciferase biochemical (cell-free) qHTS assay (AID 1645842; active = well fitted curve in the direction sought with a large enough effect in the repeat runs; an effect the other way counts as inactive or inconclusive; note: nearly all actives have a fitted effect of over 55% in size; note: potency is the fitted concentration of half-maximal effect). The procedure, abridged: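 P450-Glo CYP2C9 system: proluciferin substrate with enzyme in mix containing 0.4% BSA, 10 min at room temperature, then NADPH regeneration solution added and incubated 1 h at 37C. Detection reagent stopped reaction; luminescence read after 20 min as RLU.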
Cytochrome P450 2C9 (Homo sapiens), sequence (P11712 whole entry, looked up): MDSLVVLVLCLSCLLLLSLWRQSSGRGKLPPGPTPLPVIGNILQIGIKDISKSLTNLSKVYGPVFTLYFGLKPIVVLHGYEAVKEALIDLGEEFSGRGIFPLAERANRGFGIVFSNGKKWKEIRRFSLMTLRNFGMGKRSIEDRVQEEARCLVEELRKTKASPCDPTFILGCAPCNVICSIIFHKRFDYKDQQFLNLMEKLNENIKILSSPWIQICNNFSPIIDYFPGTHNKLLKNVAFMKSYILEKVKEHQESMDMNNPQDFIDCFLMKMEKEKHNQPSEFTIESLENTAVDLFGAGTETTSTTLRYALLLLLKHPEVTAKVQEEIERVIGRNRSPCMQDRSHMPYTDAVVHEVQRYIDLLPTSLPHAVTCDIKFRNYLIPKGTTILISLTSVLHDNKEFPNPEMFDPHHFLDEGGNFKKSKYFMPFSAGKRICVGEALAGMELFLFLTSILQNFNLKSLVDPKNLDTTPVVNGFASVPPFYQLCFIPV

Assay [5] addresses Cytochrome P450 2D6 (Homo sapiens) (UniProt P10635). The assay can be described thus: Cytochrome P450 family 2 subfamily D member 6 (CYP2D6) small molecule antagonists: luciferase biochemical (cell-free) qHTS assay (AID 1645840; active = well fitted curve in the direction sought with a large enough effect in the repeat runs; an effect the other way counts as inactive or inconclusive; note: nearly all actives have a fitted effect of over 55% in size; note: potency is the fitted concentration of half-maximal effect). Summed up: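 P450-Glo CYP2D6 system: proluciferin substrate converted by enzyme to luciferin, read by luminescence proportional to activity. Enzyme-substrate mix with compound 10 min at room temperature, then NADPH regeneration 1 h before detection reagent.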

Assay [6] has as its target Cytochrome P450 3A4 (Homo sapiens) (UniProt P08684). The assay can be described thus: Cytochrome P450 family 3 subfamily A member 4 (CYP3A4) small molecule antagonists: luciferase qHTS assay (AID 1645841; active = well fitted curve in the direction sought with a large enough effect in the repeat runs; an effect the other way counts as inactive or inconclusive; note: potency is the fitted concentration of half-maximal effect; nearly all actives have a fitted effect of over 45% in size). Summed up:
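P450-Glo CYP3A4 enzyme with proluciferin substrate preincubated 10 min with compound at room temperature, then NADPH regeneration 1 h. Luciferin detection reagent added for 20 min; luminescence recorded. Ketoconazole positive control.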

Calcium and integrin-binding protein 1 (Homo sapiens), sequence (Q99828 whole entry, looked up): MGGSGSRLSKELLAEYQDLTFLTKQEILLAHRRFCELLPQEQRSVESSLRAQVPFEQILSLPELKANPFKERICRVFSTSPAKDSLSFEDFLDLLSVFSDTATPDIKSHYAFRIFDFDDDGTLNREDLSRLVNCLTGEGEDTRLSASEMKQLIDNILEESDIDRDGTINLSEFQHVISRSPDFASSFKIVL
Cytochrome P450 2D6 (Homo sapiens), sequence (P10635 whole entry, looked up): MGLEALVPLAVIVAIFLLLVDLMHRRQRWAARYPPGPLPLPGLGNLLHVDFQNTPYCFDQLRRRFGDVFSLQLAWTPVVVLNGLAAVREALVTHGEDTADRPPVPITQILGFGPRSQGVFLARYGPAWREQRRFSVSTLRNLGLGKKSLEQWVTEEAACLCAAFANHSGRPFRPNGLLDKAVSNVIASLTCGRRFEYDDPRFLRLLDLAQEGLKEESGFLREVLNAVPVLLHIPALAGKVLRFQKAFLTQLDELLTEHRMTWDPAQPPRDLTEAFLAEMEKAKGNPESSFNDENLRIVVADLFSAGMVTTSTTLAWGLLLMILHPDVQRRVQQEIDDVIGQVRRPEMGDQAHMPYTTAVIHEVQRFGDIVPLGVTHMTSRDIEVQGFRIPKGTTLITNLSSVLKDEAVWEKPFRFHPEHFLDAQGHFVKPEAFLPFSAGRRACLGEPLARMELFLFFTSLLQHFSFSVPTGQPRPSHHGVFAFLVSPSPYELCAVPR
Cytochrome P450 3A4 (Homo sapiens), sequence (P08684 whole entry, looked up): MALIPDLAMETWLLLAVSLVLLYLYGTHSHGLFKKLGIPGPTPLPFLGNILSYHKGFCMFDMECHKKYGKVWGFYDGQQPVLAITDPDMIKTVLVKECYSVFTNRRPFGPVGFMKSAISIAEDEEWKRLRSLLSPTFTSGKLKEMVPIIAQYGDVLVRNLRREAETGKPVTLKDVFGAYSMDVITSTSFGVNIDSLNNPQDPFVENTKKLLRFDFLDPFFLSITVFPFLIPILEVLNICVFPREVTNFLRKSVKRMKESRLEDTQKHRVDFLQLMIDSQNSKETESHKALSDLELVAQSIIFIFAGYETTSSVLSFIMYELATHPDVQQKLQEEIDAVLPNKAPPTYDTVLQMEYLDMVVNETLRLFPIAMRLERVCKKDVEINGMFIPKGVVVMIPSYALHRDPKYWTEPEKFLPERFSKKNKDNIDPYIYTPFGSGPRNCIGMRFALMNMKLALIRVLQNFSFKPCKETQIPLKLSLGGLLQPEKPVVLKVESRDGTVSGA

Take `CC1(C)OC(=O)Nc2ccc(Br)cc21`: the Potency result in assay [1], in assay [2], in assay [3] and in assay [4] was “inactive” each time.
On to `CC(C)OP(=O)(CP(=O)(OC(C)C)OC(C)C)OC(C)C`, for which the Potency entry in assay [1], in assay [2], in assay [3], in assay [5] and in assay [4] was “inactive” throughout.
For the compound `CCC(=O)O[C@]1(C(=O)COC)[C@@H](C)C[C@H]2[C@@H]3CCC4=CC(=O)C=C[C@]4(C)C3(F)[C@@H](O)C[C@@]21C` (some centres undefined), the Potency result in assay [1], in assay [2] and in assay [3] was “inactive” in each case. The Potency in assay [4] was 24.5 µM (active).
With `CCc1cc2cc(OC)c(OC)cc2c(Cc2ccccc2)n1`, the Potency entry in assay [1], in assay [2] and in assay [3] was “inactive” throughout. In assay [4], the Potency is 15.5 µM (active).
`CC[N+]1(CC)CCC(=C(c2ccccc2)c2ccccc2)C1C` (centres undefined): the Potency entry in assay [1], in assay [2], in assay [3] and in assay [4] was “inactive” throughout. Besides, the Potency in assay [5] was 1.74 µM (active).
Regarding `CC(C)(C)CC(=O)OCC(=O)[C@@]1(O)CC[C@H]2[C@@H]3CCC4=CC(=O)C=C[C@]4(C)[C@H]3[C@@H](O)C[C@@]21C`, the Potency result in assay [1], in assay [2] and in assay [3] was “inactive” throughout. Further, the Potency in assay [4] is 11 µM (active).
Consider `CC(=O)OCC[N+](C)(C)C`, for which the Potency entry in assay [1], in assay [2], in assay [3] and in assay [4] was “inactive” throughout.
On to `C[C@@]12CCC[C@H]1[C@@H]1CC[C@H]3C[C@@H](O)CC[C@]3(C)[C@H]1CC2`, for which the Potency entry in assay [1], in assay [2] and in assay [3] was “inactive” throughout. Also, the Potency in assay [4] was 22.9 µM (active).
As to `COc1cc2c(cc1OC)CN(C(=O)[C@H](C)N[C@@H](CCc1ccccc1)C(=O)O)[C@H](C(=O)O)C2`, the Potency entry in assay [1], in assay [2], in assay [3], in assay [5] and in assay [4] was “inactive” throughout.
Turning to `Nc1ccc([N+](=O)[O-])c(C(F)(F)F)c1`, the Potency result in assay [1], in assay [2], in assay [3], in assay [5] and in assay [4] was “inactive” in each case.
Consider `Cc1ncc(CO)c(CO)c1O`, for which the Potency entry in assay [1], in assay [2], in assay [3], in assay [5] and in assay [4] was “inactive” throughout.
On to `CCOC(=O)N1CCC(n2c(=O)[nH]c3cc(Cl)ccc32)CC1`, for which the Potency entry in assay [1], in assay [2] and in assay [3] was “inactive” throughout. In addition, in assay [4], the Potency was 11 µM (active).
As for `CC(CCc1ccc2c(c1)OCO2)NN` (centres undefined), the Potency entry in assay [1], in assay [2] and in assay [3] was “inactive” throughout. Moreover, the Potency in assay [4] is 15.5 µM (active).
For the compound `CCCCCC(=O)O[C@]1(C(C)=O)CC[C@H]2[C@@H]3CCC4=CC(=O)CC[C@]4(C)[C@H]3CC[C@@]21C`, the Potency result in assay [1], in assay [2] and in assay [3] was “inactive” in each case. In addition, the figures for the Potency in assay [5] and in assay [4] were 13.8 µM (active) and 4.9 µM (active), respectively.
As for `O=C1CCCc2c(O)cccc21`, the Potency result in assay [1], in assay [2], in assay [3] and in assay [4] was “inactive” each time.
With `C/C(=C1\CCOC(=O)S1)N(C=O)Cc1cnc(C)nc1N`, the Potency entry in assay [1], in assay [2], in assay [3] and in assay [4] was “inactive” each time.
Regarding `CCOc1ccc(NS(=O)(=O)c2ccc(N)cc2)nn1`, the Potency result in assay [1], in assay [2], in assay [3], in assay [5] and in assay [4] was “inactive” each time.
As for `CC[C@@H]([C@H](C)O)n1ncn(-c2ccc(N3CCN(c4ccc(OC[C@@H]5CO[C@@](Cn6cncn6)(c6ccc(F)cc6F)C5)cc4)CC3)cc2)c1=O`, the Potency result in assay [1], in assay [2] and in assay [5] was “inactive” throughout.
Take `CC(C)(C)c1nnc(NS(=O)(=O)c2ccccc2)s1`: the Potency result in assay [1], in assay [2] and in assay [5] was “inactive” in each case.
For the compound `CCCCCOc1ccc(C2SC(=O)NC2=O)cc1OCC` (centres undefined), the Potency entry in assay [1], in assay [2] and in assay [5] was “inactive” each time. For the same compound, the Potency in assay [4] is 7.76 µM (active).
For the compound `CCOC(=O)C(=O)CCCCCCl`, the Potency entry in assay [1] and in assay [2] was “inactive” each time. In assay [4], the Potency was 24.2 µM (active).
With `Cc1[nH]cnc1-c1ccc(Cl)cc1`, the Potency entry in assay [1] and in assay [3] was “inactive” in each case. In assay [5], the Potency is 17.4 µM (active).
Take `CC(NN)c1ccccc1` (centres undefined): the Potency entry in assay [1] and in assay [3] was “inactive” in each case.
With `Nc1ccc2cc3ccc(N)cc3nc2c1`, the Potency is 2.24 µM (active) in assay [1] and 4.36 µM (active) in assay [6]. Further, the Potency entry in assay [2], in assay [5] and in assay [4] was “inactive” each time.
As for `c1ccc(C(O[C@H]2CCCN(CCc3ccc4c(c3)OCO4)C2)c2ccccc2)cc1`, the Potency result in assay [1] and in assay [2] was “inactive” in each case. Besides, the Potency in assay [5] is 0.0123 µM (active); in assay [4], 24.5 µM (active).
For `CCC(CN)=C(c1ccccc1)c1ccccc1`, the Potency entry in assay [1] and in assay [2] was “inactive” in each case. In addition, the Potency was 3.63 µM (active) in assay [5] and 11.5 µM (active) in assay [4].
For `COc1ccc(OC(=O)N(CC(=O)O)Cc2ccc(OCCc3nc(-c4ccccc4)oc3C)cc2)cc1`, the Potency entry in assay [1] and in assay [2] was “inactive” in each case. Moreover, the Potency in assay [4] was 17.4 µM (active).
Take `c1ccc2c(c1)CCc1ccccc1N2`: the Potency result in assay [1] and in assay [3] was “inactive” each time.
For `CCCCNc1ccc(C(=O)OCCN(CC)CC)cc1`, the Potency result in assay [1], in assay [2] and in assay [4] was “inactive” in each case. The Potency in assay [5] is 3.47 µM (active).
On to `CN1CCCN=C1/C=C/c1cccs1`, for which the Potency entry in assay [1] and in assay [3] was “inactive” throughout.
In the case of `Cc1cc(O)c2c(O)c3c(O)cccc3cc2c1`, the Potency entry in assay [1], in assay [2] and in assay [5] was “inactive” each time. The Potency in assay [4] was 3.09 µM (active).
With `CCCCCN(CCCOC)C(=O)C(CCC(=O)O)NC(=O)c1ccc(Cl)c(Cl)c1` (centres undefined), the Potency result in assay [1], in assay [2] and in assay [5] was “inactive” in each case. For the same compound, the Potency in assay [4] was 19.5 µM (active).
Consider `CO[C@@H]1[C@@H](OC)[C@H](C)[C@@](O)(CC(=O)O)O[C@H]1[C@H](C)[C@H]1O[C@@]2(CC[C@@](C)([C@H]3CC[C@@](C)([C@@H]4O[C@@H]([C@H]5O[C@](C)(O)[C@H](C)C[C@@H]5C)C[C@@H]4OC4C[C@H](OC)[C@@H](OC)[C@H](C)O4)O3)O2)C[C@H](O)[C@H]1C` (some centres undefined), for which the Potency result in assay [1], in assay [2], in assay [5] and in assay [4] was “inactive” each time.
